Assay [1] relates to PRMT1 (protein arginine N-methyltransferase 1). The assay can be described thus: small molecules binding arginine methyltransferase PRMT1 – biochemical, small-molecule microarray, 635 nm fluorescence, primary screen (AID 1088).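 Further: binding of Prmt1 protein to compounds spotted on small-molecule microarray slides.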 To be noted: higher = more signal.
A short description of assay [2]: growth effects on S. cerevisiae YJM789 – YJM789 clinical isolate, OD600, 24 h, basal, primary screen (AID 1089).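 Further: growth of clinical yeast isolate S. cerevisiae YJM 789 seeded 1000 cells per well; test concentration not given here.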 To be noted: higher = more signal, called active from +8 up or from −8 down.
The nature of assay [3]: S. pombe growth modifiers, basal conditions – strain 972, OD600, 24 h, no modulator, primary screen (AID 1090).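 Further: basal condition with compound alone and no growth modifier present; test concentration not given here.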 The note with it: S. pombe 972 growth, higher = more signal, called active from +8 up or from −8 down.
The nature of assay [4]: budding yeast growth modifiers under rapamycin – strain BY4716, OD600, 96 h, primary screen (AID 1091). Further: test concentration not given here. The note with it: S. cerevisiae BY4716 + rapamycin, higher = more signal, called active from +8 up or from −8 down.
In assay [5] the target is Torsin-1A-interacting protein 2 (Homo sapiens) (UniProt Q8NFQ8). In words: small molecules binding lysate-expressed LULL1 – cell lysate, human LULL1 lysate, 635/667 nm fluorescence, primary screen (AID 1092).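 Further: probe is lysate of COS7 cells overexpressing human LULL1; score merges per-feature 667 nm fluorescence with signal-to-noise.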 The note with it: small-molecule microarray, hLULL1 lysate binding, 635 nm fluorescence; higher = more signal.
Assay [6] is described as follows: optical density change of DRC41 E. coli – strain DRC41, OD650, 24 h, E. coli filamentation project, primary screen (AID 1093).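 Further: MC1000 strain lacking acrAB efflux and sulA so SOS filamentation is blocked; test concentration not given here.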 To be noted: E. coli DRC41 growth, higher = more signal, called active from +8 up or from −8 down.
The nature of assay [7]: probe aLefty2 binding to arrayed compounds – biochemical, biotinylated probe, 635/667 nm fluorescence, primary screen (AID 1094).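 Further: score merges spot fluorescence near 667 nm with spot signal-to-noise ratio.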 To be noted: small-molecule microarray, higher = more signal.
The test system of assay [8] is Noggin (protein binding on small-molecule microarray). The assay can be described thus: small molecules binding Noggin protein – biochemical, 635/667 nm fluorescence, primary screen (AID 1095).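 Further: score merges 667 nm feature fluorescence with signal to noise over triplicate slides.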 The note with it: 635 nm fluorescence, higher = more signal.
The target of assay [9] is Neurogenic locus notch homolog protein 3 (Homo sapiens) (UniProt Q9UM47). In words: small molecules binding NOTCH3 protein – biochemical, 635/667 nm fluorescence, primary screen (AID 1096). To be noted: small-molecule microarray, 635 nm fluorescence, higher = more signal.
The nature of assay [10]: probe aEGFR binding to arrayed compounds – biochemical, biotinylated probe, 635/667 nm fluorescence, primary screen (AID 1097).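 Further: probe is a biotinylated anti-EGFR antibody binding compounds printed on slides; score combines fluorescence near 667 nm and signal to noise of each spot.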 To be noted: small-molecule microarray, higher = more signal.

In PubChem BioAssay one finds composite z-score and z-score data, which are given here for six compounds.

Active and inactive are the calls of the source.

Sequence of Neurogenic locus notch homolog protein 3 (Homo sapiens) (Q9UM47 whole entry, looked up): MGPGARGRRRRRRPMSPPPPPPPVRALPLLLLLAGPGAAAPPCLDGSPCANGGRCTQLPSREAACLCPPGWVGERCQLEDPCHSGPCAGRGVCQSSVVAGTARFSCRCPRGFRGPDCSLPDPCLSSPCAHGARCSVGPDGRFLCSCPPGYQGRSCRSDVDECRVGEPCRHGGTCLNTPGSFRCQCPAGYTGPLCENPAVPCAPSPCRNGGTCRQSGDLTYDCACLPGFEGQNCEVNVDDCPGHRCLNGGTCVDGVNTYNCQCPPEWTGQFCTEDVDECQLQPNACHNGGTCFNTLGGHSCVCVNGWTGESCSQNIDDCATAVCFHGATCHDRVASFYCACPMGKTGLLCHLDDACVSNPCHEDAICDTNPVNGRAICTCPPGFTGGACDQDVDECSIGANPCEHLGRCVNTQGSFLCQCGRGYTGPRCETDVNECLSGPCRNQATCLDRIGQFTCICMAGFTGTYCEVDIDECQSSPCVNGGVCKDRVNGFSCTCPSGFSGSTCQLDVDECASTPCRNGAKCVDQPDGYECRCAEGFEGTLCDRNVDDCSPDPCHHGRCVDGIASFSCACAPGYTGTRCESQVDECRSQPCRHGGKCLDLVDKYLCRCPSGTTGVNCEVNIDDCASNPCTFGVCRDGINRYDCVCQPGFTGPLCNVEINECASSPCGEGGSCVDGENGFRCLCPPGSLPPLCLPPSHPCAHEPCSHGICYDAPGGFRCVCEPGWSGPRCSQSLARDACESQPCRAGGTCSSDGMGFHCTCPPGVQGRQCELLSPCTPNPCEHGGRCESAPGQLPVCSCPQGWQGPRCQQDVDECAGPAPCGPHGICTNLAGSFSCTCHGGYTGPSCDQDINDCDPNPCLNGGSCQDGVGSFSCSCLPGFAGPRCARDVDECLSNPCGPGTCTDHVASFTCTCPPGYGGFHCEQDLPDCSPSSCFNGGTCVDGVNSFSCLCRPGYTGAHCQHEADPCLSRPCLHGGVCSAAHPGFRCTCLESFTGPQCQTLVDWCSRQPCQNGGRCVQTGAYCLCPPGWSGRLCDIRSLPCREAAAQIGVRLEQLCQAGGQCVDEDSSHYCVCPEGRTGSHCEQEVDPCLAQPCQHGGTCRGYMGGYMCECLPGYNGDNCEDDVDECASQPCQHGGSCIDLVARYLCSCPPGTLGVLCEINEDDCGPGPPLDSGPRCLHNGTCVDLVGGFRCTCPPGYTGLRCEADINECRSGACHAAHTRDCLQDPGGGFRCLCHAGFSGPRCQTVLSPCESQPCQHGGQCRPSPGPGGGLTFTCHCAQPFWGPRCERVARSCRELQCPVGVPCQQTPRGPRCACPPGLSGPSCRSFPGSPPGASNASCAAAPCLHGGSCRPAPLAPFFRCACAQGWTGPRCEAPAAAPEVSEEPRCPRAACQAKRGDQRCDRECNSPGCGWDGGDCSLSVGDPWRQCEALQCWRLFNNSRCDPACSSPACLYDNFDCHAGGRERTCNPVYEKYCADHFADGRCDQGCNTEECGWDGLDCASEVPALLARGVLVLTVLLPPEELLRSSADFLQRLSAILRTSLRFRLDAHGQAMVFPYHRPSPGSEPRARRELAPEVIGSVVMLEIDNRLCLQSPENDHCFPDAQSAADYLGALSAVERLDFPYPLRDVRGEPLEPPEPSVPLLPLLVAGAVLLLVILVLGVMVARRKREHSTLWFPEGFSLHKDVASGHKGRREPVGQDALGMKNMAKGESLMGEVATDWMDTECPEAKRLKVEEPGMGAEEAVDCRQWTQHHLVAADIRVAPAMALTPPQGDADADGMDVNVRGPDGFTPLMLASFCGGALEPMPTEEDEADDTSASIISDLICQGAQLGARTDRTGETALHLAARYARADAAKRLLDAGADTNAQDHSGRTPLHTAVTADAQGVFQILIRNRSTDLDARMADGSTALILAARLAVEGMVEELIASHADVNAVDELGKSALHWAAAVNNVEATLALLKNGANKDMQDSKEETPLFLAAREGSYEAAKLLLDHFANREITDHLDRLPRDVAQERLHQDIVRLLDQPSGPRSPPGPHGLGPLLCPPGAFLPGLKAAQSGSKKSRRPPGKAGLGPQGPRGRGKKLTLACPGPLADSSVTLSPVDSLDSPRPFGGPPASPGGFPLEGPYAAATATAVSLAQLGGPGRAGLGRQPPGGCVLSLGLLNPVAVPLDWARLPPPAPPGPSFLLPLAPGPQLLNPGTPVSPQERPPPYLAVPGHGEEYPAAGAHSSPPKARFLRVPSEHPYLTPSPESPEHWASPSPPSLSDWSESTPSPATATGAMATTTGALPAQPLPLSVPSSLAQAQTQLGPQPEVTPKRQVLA
Sequence of Torsin-1A-interacting protein 2 (Homo sapiens) (Q8NFQ8 whole entry, looked up): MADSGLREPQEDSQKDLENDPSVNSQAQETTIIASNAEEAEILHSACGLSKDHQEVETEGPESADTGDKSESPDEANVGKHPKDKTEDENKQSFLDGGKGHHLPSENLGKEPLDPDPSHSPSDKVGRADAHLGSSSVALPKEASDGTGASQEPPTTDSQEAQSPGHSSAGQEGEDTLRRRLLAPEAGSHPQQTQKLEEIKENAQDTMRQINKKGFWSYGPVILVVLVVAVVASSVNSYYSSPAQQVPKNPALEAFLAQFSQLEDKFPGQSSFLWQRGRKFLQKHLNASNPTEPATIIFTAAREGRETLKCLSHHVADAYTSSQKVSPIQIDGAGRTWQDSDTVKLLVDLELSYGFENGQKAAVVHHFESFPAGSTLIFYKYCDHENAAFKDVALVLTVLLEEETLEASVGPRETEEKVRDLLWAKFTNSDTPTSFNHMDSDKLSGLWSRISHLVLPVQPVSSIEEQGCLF

Consider `COc1ccc([Si](C)(C)[C@H]2[C@H](CCO)O[C@@]3(C(=O)N(Cc4ccc(N5C(=O)COc6ccccc65)cc4)c4ccccc43)[C@@H]2C)cc1`, for which the composite z-score is 1.06 in [1]; 1.31 in [5]; -0.0796 in assay [7]; -0.6 in [8]; -0.0154 in assay [9]; -0.222 in assay [10]. Further, the z-score was 0.223 (inactive) in assay [2], -0.379 (inactive) in assay [3], 25.3 (active) in assay [4] and -0.132 (inactive) in [6].

For the compound `C=CCOC(=O)[C@@H]1[C@H]2C(=O)O[C@H](c3ccccc3)[C@H](c3ccccc3)N2[C@H](c2ccc(OCCOC(=O)[C@@H]3C[C@@H]4C(=O)N5CCC[C@H]5C(=O)N4[C@@H]3c3ccc(O)cc3)cc2)[C@@]12C(=O)Nc1ccc(I)cc12`, the composite z-score in [1] was 1.42; in assay [5], 2.55; in assay [7], -0.207; in [8] it was 1.51; in assay [9], 0.565; in [10], -0.242. Moreover, the z-score in [2] is -0.577 (inactive); in assay [3] it was 0.687 (inactive); in assay [4], 2.09 (inactive); in assay [6] it was 1.75 (inactive).

As to `COc1cc(CO)cc(I)c1O[C@H]1C=C(C(=O)NCCO)C[C@@H](N(CCN2CCOCC2)C(=O)C2CCOC2)[C@@H]1O` (stereo not given in full), the composite z-score in assay [1] was 0.815; in assay [5] it was -0.367; in assay [7], -0.0636; in assay [8], 0.407; in assay [9] it was 0.51; in assay [10] it was -0.099. Also, the z-score was -0.263 (inactive) in [2], -0.62 (inactive) in assay [3], -0.679 (inactive) in [4] and 2.36 (inactive) in assay [6].

In the case of `CC(C)(C)OC(=O)CC[C@@]1(C(=O)NCCN2CCOCC2)N=C(c2ccc(OCCCO)cc2)O[C@@H]1c1ccccc1N=[N+]=[N-]`, the composite z-score in [1] is 1.45; in assay [5], 3.09; in [7] it was 0.591; in assay [8], -0.0404; in assay [9], 1.11; in assay [10], 0.171. The z-score in [2] was -0.174 (inactive); in [3], -0.182 (inactive); in [4] it was -0.336 (inactive); in [6], -0.115 (inactive).

Consider `COc1ccc(CCN2C(=O)[C@@]3(c4ccc([N+](=O)[O-])cc4)CC(=O)N(C4CCCCC4)[C@@H]3c3ccc(CO)cc32)cc1`, for which the composite z-score is 1.09 in assay [1]; 0.479 in assay [5]; -0.0246 in assay [7]; 0.792 in assay [8]; 0.441 in assay [9]; -0.1 in assay [10]. In addition, the z-score in assay [2] was -1.82 (inactive); in [3], 0.701 (inactive); in assay [4] it was -1.83 (inactive); in [6], 0.483 (inactive).

In the case of `O=C(c1ccccc1)N1Cc2ccccc2[C@@H]2OC(c3ccc(OCCCO)cc3)=N[C@]2(Cc2ccccc2)C1=O`, the composite z-score in assay [1] was 1.2; in assay [5], 3.13; in [7] it was 0.0337; in assay [8], 1.05; in [9], 1.1; in assay [10], -0.0187. Besides, the z-score in assay [2] is -0.756 (inactive); in assay [3], 0.833 (inactive); in assay [4], 4.11 (inactive); in assay [6] it was -0.0783 (inactive).
